Measurements from PubChem BioAssay (NCI).
This is part of a sample that, as a whole, favours compounds with a hit. Of some 83,000 tested, about 20% had one in any assay.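 Activity criterion: percent growth below 10, measured after cells in 96-well plates were exposed to a single compound concentration for 48 hours.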 Activity calls are given as the source filed them.

Assays:
Assay in all cases: NCI-60 one-dose screen, 48 h (100 = growth as untreated, 0 = no growth, -100 = all killed)
Conditions in all cases: 10 µM unless noted
[1] = system: DU-145 prostate
[2] = system: K-562 leukemia
[3] = system: MALME-3M melanoma
[4] = system: MDA-MB-231 breast
[5] = system: RXF 393 renal
[6] = system: SF-268 CNS
[7] = system: SF-295 CNS
[8] = system: SF-539 CNS
[9] = system: UACC-257 melanoma
[10] = system: M14 melanoma
[11] = system: HCT-15 colon
[12] = system: HT29 colon
[13] = system: SNB-75 CNS
[14] = system: SNB-19 CNS
[15] = system: U251 CNS
[16] = system: PC-3 prostate
[17] = system: SK-MEL-5 melanoma
[18] = system: UACC-62 melanoma
[19] = system: LOX IMVI melanoma
[20] = system: SK-MEL-28 melanoma

Measured: growth

CSc1nc2ncc([N+](=O)[O-])c(=O)n2[nH]1
inactive: [1] 110% | [2] 104% | [3] 101% | [4] 108% | [5] 105% | [6] 98.8% | [7] 96.6% | [8] 100% | [9] 105% | [10] 98.4% | [11] 105% | [12] 107% | [13] 93% | [14] 103% | [15] 102% | [16] 98.1% | [17] 103% | [18] 101% | [19] 101% | [20] 105%

CS(=O)(=O)Nc1cc(-c2ccc3ncnc(Nc4ccc5c(cnn5Cc5cccc(F)c5)c4)c3c2)cnc1Cl
inactive: [1] 16.2% | [2] 19.4% | [9] 20.2% | [11] 46.9% | [14] 22.2% | [16] 10.9%
active: [3] -36.1% | [4] 1.43% | [5] -25.7% | [6] 1.24% | [7] 6.42% | [8] -16.6% | [10] 1.49% | [12] 5.83% | [13] -13.9% | [15] 9.46% | [17] -68.3% | [18] -8.95% | [19] -44.8% | [20] -12.6%

C=C1CC[C@@H]2[C@](C)(COC(C)=O)[C@H](OC(C)=O)CC[C@@]2(C)[C@@H]1CC(Nc1ccc(S(=O)(=O)Nc2ncccn2)cc1)C1=CCOC1=O (stereo not given in full)
active: [2] 4.6% | [3] -4.93% | [4] -1.01% | [5] -70% | [8] -69% | [10] 4.76% | [11] -51.4% | [12] -48.6% | [15] -19% | [18] 3.93% | [19] -79.8% | [20] -17.7%
inactive: [1] 14.9% | [6] 18.3% | [7] 68% | [9] 16.6% | [13] 25.6% | [14] 36.7% | [16] 15.1% | [17] 24.1%

[O-]/[N+](=C\c1ccc(-n2cc(Cc3ccccc3Cc3cn(-c4ccc(/C=[N+](/[O-])c5ccccc5)cc4)nn3)nn2)cc1)c1ccccc1
inactive: [1] 106% | [2] 86.6% | [3] 102% | [4] 103% | [5] 116% | [6] 92.8% | [7] 99.5% | [8] 92.2% | [9] 108% | [10] 101% | [11] 98.8% | [12] 101% | [13] 91.9% | [14] 96.7% | [15] 107% | [16] 103% | [17] 105% | [18] 94.7% | [19] 87.9% | [20] 110%

Cc1ccc(Nc2cc(N)nc(N)n2)cc1Cl
inactive: [1] 94% | [2] 74.4% | [3] 97.7% | [4] 102% | [5] 97.5% | [6] 88.7% | [7] 92.3% | [8] 96.7% | [9] 93.6% | [10] 93.5% | [11] 97.1% | [12] 98.2% | [13] 80.2% | [14] 104% | [15] 97.3% | [16] 94.2% | [17] 97.5% | [18] 90.8% | [19] 97.3% | [20] 109%

Nc1ncc(-c2ccc3ncnc(Nc4cccc(Cl)c4)c3c2)cn1
inactive: [1] 28.9% | [2] 58.2% | [3] 40.4% | [4] 42.1% | [5] 25.2% | [6] 42% | [7] 44.2% | [8] 54.2% | [9] 65.7% | [10] 60.6% | [11] 38.8% | [12] 40% | [13] 49.8% | [14] 59.4% | [15] 43.6% | [16] 36.1% | [17] 64.8% | [18] 50.6% | [19] 44.8% | [20] 63.8%

COC(=O)[C@@H](CCCCNC(=O)[C@]12CCC(C)(C)C[C@@H]1C1=CC[C@@H]3[C@@]4(C)C/C(=C/c5ccco5)C(=O)C(C)(C)[C@@H]4CC[C@@]3(C)[C@]1(C)CC2)NC(=O)[C@]12CCC(C)(C)C[C@@H]1C1=CC[C@@H]3[C@@]4(C)C/C(=C/c5ccco5)C(=O)C(C)(C)[C@@H]4CC[C@@]3(C)[C@]1(C)CC2
inactive: [1] 115% | [2] 95.8% | [3] 102% | [4] 92.4% | [5] 119% | [6] 104% | [7] 101% | [8] 97.1% | [9] 100% | [10] 107% | [11] 103% | [12] 112% | [13] 106% | [14] 95.3% | [15] 106% | [16] 90.3% | [17] 97.5% | [18] 97.8% | [19] 107% | [20] 107%

CCN(CC)Cc1cc(C=C2C(=O)NC(=S)NC2=O)cc(OC)c1O
inactive: [1] 111% | [2] 117% | [3] 111% | [4] 103% | [5] 115% | [6] 101% | [7] 102% | [8] 101% | [9] 106% | [10] 108% | [11] 105% | [12] 108% | [13] 99.1% | [14] 98.6% | [15] 98.6% | [16] 102% | [17] 106% | [18] 96.5% | [19] 105% | [20] 107%

S=c1sc2c(Cl)nc(-c3cccnc3)nc2n1-c1ccccc1
inactive: [1] 27.4% | [3] 65.8% | [6] 14.6% | [7] 96.1% | [9] 50% | [10] 33% | [13] 57.1% | [14] 25.2% | [17] 76.3%
active: [2] 0.869% | [4] -11.7% | [5] -42.1% | [8] 6.15% | [11] -32.6% | [12] -53.8% | [15] 7.95% | [16] 1.75% | [18] -10.2% | [19] -52% | [20] -58.2%

COc1ccc(C(C)=O)cc1S(=O)(=O)Nc1c(N)nc(SC)[nH]c1=O
inactive: [1] 107% | [2] 93% | [3] 96.4% | [4] 111% | [5] 107% | [6] 96.1% | [7] 98.1% | [8] 108% | [9] 103% | [10] 94.8% | [11] 100% | [12] 104% | [13] 98.2% | [14] 109% | [15] 111% | [16] 104% | [17] 100% | [18] 97.1% | [19] 96.3% | [20] 109%

Nc1ncnc2c1c(-c1cccc(Cl)c1)nn2CC(=O)N1CCOCC1
inactive: [1] 111% | [2] 105% | [3] 110% | [4] 104% | [5] 99% | [6] 98.4% | [7] 98.6% | [8] 96.2% | [9] 103% | [10] 104% | [11] 101% | [12] 99.7% | [13] 94.2% | [14] 93.9% | [15] 102% | [16] 96.6% | [17] 101% | [18] 93.7% | [19] 103% | [20] 105%

Ic1ccc(OCCCCn2ccnc2)cc1
inactive: [1] 81.2% | [2] 37.6% | [4] 68.6% | [5] 67.1% | [6] 83.3% | [7] 77.9% | [8] 83.8% | [9] 64.3% | [10] 49.6% | [11] 74.5% | [12] 27.5% | [13] 64.5% | [14] 65.2% | [15] 67.8% | [16] 48.6% | [17] 79.6% | [18] 40.6% | [19] 80.3% | [20] 55.9%
active: [3] 1.9%

Oc1ccc(Cl)cc1/C=N\NC(=S)N/N=C/c1cc(Cl)ccc1O
inactive: [1] 58.3% | [2] 22.1% | [3] 23.4% | [4] 37.2% | [5] 42.6% | [6] 40.6% | [7] 11% | [8] 20% | [9] 21.8% | [10] 27.1% | [11] 23% | [12] 33.9% | [13] 77.7% | [14] 39.8% | [15] 25.9% | [16] 25.8% | [19] 15.7% | [20] 58.4%
active: [17] -32.6% | [18] 3.04%

CCCCCC(/C=N\NC(=S)N/N=C/C(=C/c1ccccc1)CCCCC)=C\c1ccccc1
inactive: [1] 88.7% | [2] 19.8% | [3] 93.4% | [4] 65.6% | [5] 74.8% | [6] 68% | [7] 45.7% | [8] 82.4% | [9] 98.1% | [10] 77.8% | [11] 45.4% | [12] 105% | [13] 102% | [14] 56.8% | [15] 55.3% | [16] 46.1% | [17] 68.2% | [18] 56.8% | [19] 60.8% | [20] 93.7%

CN(/C(N)=N/N=C/c1c2ccccc2cc2ccccc12)C1CCCCC1
inactive: [1] 57.6% | [2] 12.9% | [3] 39.8% | [4] 59.9% | [5] 48.1% | [6] 72.4% | [7] 45.7% | [8] 73.9% | [9] 64.3% | [10] 37.7% | [11] 25.5% | [12] 17.9% | [13] 57.2% | [14] 71.5% | [15] 48.3% | [16] 36.7% | [17] 12.1% | [18] 47.6% | [19] 31.3% | [20] 48.8%
